Test results taken from PubChem BioAssay (EPA / NIEHS).
Inconclusive results are not listed. Calls of active or inactive are those of the source. Rule for the calls, unless noted: active = hit-call score of the fitted dose curve at least 0.9, where 1 is the maximum; inactive = score below 0.9.

How the values were obtained:
[1] = biological target: Nuclear respiratory factor 1 (Homo sapiens) (UniProt Q16656); experiment: ATG_NRF1_CIS: Attagene CIS-FACTORIAL HepG2 Assay for human Nuclear Respiratory Factor 1 (NRF1) Orphan Gene (AID 2282987); conditions: HepG2 NRF1 cis-element reporter, Attagene multiplex; actives raise or lower the signal
Nuclear respiratory factor 1 (Homo sapiens), sequence (Q16656 whole entry, looked up): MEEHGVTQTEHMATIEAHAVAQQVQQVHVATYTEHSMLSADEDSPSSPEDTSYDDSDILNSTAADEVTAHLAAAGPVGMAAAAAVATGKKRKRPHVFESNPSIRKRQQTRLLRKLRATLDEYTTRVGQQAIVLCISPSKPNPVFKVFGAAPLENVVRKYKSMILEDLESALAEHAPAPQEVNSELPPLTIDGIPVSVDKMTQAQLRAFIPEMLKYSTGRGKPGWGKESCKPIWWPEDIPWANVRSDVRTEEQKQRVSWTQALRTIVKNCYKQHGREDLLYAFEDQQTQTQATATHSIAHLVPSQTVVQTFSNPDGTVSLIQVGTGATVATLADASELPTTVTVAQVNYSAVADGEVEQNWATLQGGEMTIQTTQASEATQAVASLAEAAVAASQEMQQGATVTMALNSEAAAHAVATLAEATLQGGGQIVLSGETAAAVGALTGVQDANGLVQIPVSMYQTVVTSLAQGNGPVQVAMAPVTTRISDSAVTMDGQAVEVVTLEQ
Method in brief: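 Endogenous factor activity was captured via cis-element-driven reporter transcripts in HepG2 cells. Following 24 h chemical treatment, transcripts were quantified by RT-PCR and capillary electrophoresis.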

[2] = ATG_NFI_CIS: Attagene CIS-FACTORIAL HepG2 Assay for human Nuclear Factor I (NFI) (AID 2282989); conditions: HepG2 cis-regulatory reporter, NFI response element transcription; actives raise or lower the signal
Method in brief: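 Cells: human liver HepG2, transiently transfected with promoter-regulated reporter transcription units. Exposure 24 h. Detection: fluorescent RT-PCR products separated by capillary electrophoresis, normalised to DMSO negative control.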

[3] = biological target: Myc proto-oncogene protein (Homo sapiens) (UniProt P01106); experiment: ATG_Myc_CIS: Attagene CIS-FACTORIAL HepG2 Assay for human Myelocytomatosis (Myc) Proto-Oncogene Transcription Factor (AID 2282990); conditions: HepG2, Attagene cis-reporter transcription factor activity; actives raise or lower the signal
Myc proto-oncogene protein (Homo sapiens), sequence (P01106 whole entry, looked up, the tested form may be a part): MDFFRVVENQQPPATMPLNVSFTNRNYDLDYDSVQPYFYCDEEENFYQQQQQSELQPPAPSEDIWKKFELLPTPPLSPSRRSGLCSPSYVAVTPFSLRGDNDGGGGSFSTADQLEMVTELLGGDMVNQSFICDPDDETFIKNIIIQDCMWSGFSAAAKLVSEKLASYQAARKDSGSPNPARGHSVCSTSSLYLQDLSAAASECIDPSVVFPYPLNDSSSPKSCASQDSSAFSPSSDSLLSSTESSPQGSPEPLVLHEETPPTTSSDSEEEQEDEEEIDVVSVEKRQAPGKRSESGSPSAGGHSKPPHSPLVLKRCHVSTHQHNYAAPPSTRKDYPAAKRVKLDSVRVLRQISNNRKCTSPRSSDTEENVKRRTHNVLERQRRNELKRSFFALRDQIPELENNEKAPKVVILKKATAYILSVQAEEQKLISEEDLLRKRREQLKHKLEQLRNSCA
Method in brief: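 After 24 h chemical treatment of HepG2 cells carrying multiplexed cis-regulated reporter constructs, reporter transcripts quantified by RT-PCR and capillary electrophoresis of fluorescent fragments. Gain or loss fitted against DMSO baseline.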

[4] = ATG_NRF2_ARE_CIS: Attagene CIS-FACTORIAL HepG2 Assay for human Nuclear Factor Erythroid 2 Related Factor 2 (NFR2) response to Antioxidant Response Elements (ARE) (AID 2282992); conditions: HepG2 Attagene ARE/NRF2 reporter, transcription factor activity; actives raise or lower the signal;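 for AC50: reporter mRNA level measured by RT-PCR and capillary electrophoresis fluorescence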
Method in brief: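 Readout: reporter mRNA quantified by RT-PCR plus FAM-labelled primer extension, HpaI digestion and capillary electrophoresis, 24 h after dosing transfected HepG2 cells. Gain or loss of signal is fitted bidirectionally against DMSO baseline.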

[5] = ATG_Oct_MLP_CIS: Attagene CIS-FACTORIAL HepG2 Assay for human Octamer-Binding Transcription Factor (Oct) (AID 2282993); conditions: HepG2 Attagene cis-factorial Oct reporter, mRNA; actives raise or lower the signal
Method in brief: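 HepG2, transient MRTU transfection, cis promoter elements; 24 h dosing; RT-PCR/CE fluorescence read-out of reporter mRNA; fit both directions vs DMSO.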

[6] = BSK_3C_TissueFactor: BioMAP Diversity Plus: 3C Assay for Tissue Factor Biomarker Activity (AID 2282997); conditions: BioMAP 3C HUVEC, tissue factor biomarker readout; actives raise or lower the signal
Method in brief: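 After a 24 h chemical exposure of primary human umbilical vein endothelial cells, Tissue Factor levels were quantified by ELISA.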

[7] = BSK_3C_uPAR: BioMAP Diversity Plus: 3C Assay for Urokinase-type plasminogen activator receptor (uPAR) Biomarker Activity (AID 2282998); conditions: BioMAP 3C HUVEC, uPAR biomarker ELISA; actives raise or lower the signal
Method in brief: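 A multiplexed primary-cell system built on human umbilical vein endothelium was used, with chemical present for 24 h before reading. Cell-surface uPAR was detected by ELISA; signal change in either direction counted against DMSO.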

[8] = BSK_3C_VCAM1: BioMAP Diversity Plus: 3C Assay for Vascular cell adhesion molecule 1 (VCAM1) Biomarker Activity (AID 2282999); conditions: BioMAP 3C HUVEC, VCAM1 ELISA, cytokine-stimulated; actives raise or lower the signal
Method in brief: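 Activity fitted in both directions relative to DMSO, with ELISA measurement of the surface marker on primary HUVEC (3C) at 24 h post-treatment; parallel SRB staining (0.1% SRB, TCA-fixed, 560 nm) flagged overt cytotoxicity.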

[9] = BSK_4H_Eotaxin3: BioMAP Diversity Plus: 4H Assay for Eotaxin 3 Biomarker Activity (AID 2283000); conditions: primary human endothelial cells (HUVEC); actives raise or lower the signal
Method in brief: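 Chemicals were added to human umbilical vein endothelium cultures, and Eotaxin-3 was quantified by ELISA at 24 h. Values were derived by bidirectional fitting with DMSO serving as negative control and activity baseline.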

[10] = read-out: Intercellular Adhesion Molecule 1 (ICAM1), ICAM1 (gene 3383); experiment: BSK_3C_ICAM1: BioMAP Diversity Plus: 3C Assay for Intercellular Adhesion Molecule 1 (ICAM1) Biomarker Activity (AID 2283003); conditions: primary human endothelial cells (HUVEC); actives raise or lower the signal
Method in brief: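 Chemicals are dosed onto primary human umbilical vein endothelium (3C system). After 24 h, ICAM-1 is measured by ELISA, and responses are fitted bidirectionally relative to DMSO.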

[11] = biological target: human Retinoic Acid Receptor beta (RARb), RARB (gene 5915) (UniProt P10826); experiment: ATG_RARb_TRANS: Attagene TRANS-FACTORIAL HepG2 Assay for human Retinoic Acid Receptor beta (AID 2283004; active = hit-call score of the fitted dose curve at least 0.9, where 1 is the maximum)
human Retinoic Acid Receptor beta (RARb), RARB (gene 5915), sequence (P10826 whole entry, looked up): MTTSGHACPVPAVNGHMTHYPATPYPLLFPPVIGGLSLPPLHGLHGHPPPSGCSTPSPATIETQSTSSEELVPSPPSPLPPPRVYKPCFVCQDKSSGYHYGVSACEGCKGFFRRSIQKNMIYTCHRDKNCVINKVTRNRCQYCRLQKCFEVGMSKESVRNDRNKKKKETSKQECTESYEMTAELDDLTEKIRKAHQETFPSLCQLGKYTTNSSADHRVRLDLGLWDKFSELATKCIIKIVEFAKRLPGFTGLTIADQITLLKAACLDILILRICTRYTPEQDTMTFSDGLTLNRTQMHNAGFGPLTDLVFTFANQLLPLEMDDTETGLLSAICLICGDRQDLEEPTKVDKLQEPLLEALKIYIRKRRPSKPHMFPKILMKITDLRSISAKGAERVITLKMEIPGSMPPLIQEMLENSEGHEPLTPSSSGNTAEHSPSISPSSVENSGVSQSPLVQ
Method in brief: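 Transient transfection of HepG2 with multiple reporter units → chemical dosing, 24 h → total RNA isolation → RT with oligo(dT) → reporter-specific PCR, 6-FAM primer extension, HpaI digest → capillary electrophoresis. Positive direction vs DMSO control.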

[12] = biological target: Retinoic acid receptor alpha (Homo sapiens) (UniProt P10276); experiment: ATG_RARa_TRANS: Attagene TRANS-FACTORIAL HepG2 Assay for human Retinoic Acid Receptor alpha (RARa) (AID 2283005; active = hit-call score of the fitted dose curve at least 0.9, where 1 is the maximum)
Retinoic acid receptor alpha (Homo sapiens), sequence (P10276 whole entry, looked up, the tested form may be a part): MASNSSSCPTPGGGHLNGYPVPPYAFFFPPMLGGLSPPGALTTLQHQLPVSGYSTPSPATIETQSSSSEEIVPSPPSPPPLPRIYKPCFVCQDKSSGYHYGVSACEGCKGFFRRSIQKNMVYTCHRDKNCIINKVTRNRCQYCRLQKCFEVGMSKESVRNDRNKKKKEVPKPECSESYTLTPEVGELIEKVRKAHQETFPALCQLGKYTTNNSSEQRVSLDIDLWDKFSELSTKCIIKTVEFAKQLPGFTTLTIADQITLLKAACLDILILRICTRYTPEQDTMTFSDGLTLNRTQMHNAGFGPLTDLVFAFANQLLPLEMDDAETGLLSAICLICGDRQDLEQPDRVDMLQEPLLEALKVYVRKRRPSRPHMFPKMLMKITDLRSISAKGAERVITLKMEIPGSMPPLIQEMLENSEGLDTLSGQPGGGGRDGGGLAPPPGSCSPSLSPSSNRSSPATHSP
Method in brief: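 Reporter transcripts, measured by RT-PCR with fluorescent labeling and capillary electrophoresis after 24 h dosing, reflect activity of an exogenous human RARa–GAL4 fusion in transiently transfected HepG2. Fitted for increase relative to DMSO.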

[13] = BSK_3C_Proliferation: Cell Proliferation Assessment in the BioMAP Diversity Plus: 3C Assay (AID 2283006); conditions: primary human endothelial cells (HUVEC);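 for AC50: potency may reflect either rise or fall in cell number versus DMSO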
Method in brief: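 Cells (human umbilical vein endothelial, sub-confluent) receive test chemical; after 48 h they are fixed in 10% trichloroacetic acid, stained with 0.1% SRB and read at 560 nm. Activity is referenced to DMSO, fitting increases and decreases.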

[14] = biological target: Peroxisome proliferator-activated receptor gamma (Homo sapiens) (UniProt P37231); experiment: ATG_PPARg_TRANS: Attagene TRANS-FACTORIAL HepG2 Assay for human Peroxisome Proliferator-activated Receptor-gamma (PPARg) (AID 2283007; active = hit-call score of the fitted dose curve at least 0.9, where 1 is the maximum)
Peroxisome proliferator-activated receptor gamma (Homo sapiens), sequence (P37231 whole entry, looked up, the tested form may be a part): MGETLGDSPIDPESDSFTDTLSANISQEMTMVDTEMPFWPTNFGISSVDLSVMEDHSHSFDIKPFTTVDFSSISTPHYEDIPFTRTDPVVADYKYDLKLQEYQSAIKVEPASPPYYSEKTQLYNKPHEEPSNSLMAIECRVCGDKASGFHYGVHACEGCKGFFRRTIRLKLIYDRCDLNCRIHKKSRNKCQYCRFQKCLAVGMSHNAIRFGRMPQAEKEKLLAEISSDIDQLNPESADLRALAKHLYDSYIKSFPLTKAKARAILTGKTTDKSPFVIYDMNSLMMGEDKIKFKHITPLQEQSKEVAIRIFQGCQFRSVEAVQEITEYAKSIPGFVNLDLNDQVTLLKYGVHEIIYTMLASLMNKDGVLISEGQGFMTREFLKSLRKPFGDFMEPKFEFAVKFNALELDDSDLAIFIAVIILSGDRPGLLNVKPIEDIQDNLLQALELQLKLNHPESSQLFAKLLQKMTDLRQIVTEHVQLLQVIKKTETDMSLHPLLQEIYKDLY
Method in brief: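 Liver-derived HepG2 cells expressing an exogenous NR-Gal4 chimera alongside GAL4-UAS reporter genes; 24 h exposure. Fluorescence of reporter RT-PCR products, separated by capillary electrophoresis, gives mRNA induction relative to DMSO.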

[15] = biological target: Nuclear receptor subfamily 1 group I member 2 (Homo sapiens) (UniProt O75469); experiment: ATG_PXR_TRANS: Attagene TRANS-FACTORIAL HepG2 Assay for human Pregnane X Receptor (PXR) (AID 2283008; active = hit-call score of the fitted dose curve at least 0.9, where 1 is the maximum)
Nuclear receptor subfamily 1 group I member 2 (Homo sapiens), sequence (O75469 whole entry, looked up, the tested form may be a part): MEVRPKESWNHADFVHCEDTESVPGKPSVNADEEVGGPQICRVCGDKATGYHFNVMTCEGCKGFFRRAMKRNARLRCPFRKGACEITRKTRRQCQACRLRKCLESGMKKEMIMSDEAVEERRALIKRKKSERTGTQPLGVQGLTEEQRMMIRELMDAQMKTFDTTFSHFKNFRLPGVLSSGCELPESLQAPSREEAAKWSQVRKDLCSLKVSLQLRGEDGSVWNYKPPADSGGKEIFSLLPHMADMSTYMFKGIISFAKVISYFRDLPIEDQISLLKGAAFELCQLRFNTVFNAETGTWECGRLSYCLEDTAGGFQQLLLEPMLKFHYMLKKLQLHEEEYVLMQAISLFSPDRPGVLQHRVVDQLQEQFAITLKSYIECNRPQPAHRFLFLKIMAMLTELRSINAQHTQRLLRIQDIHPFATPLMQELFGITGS
Method in brief: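 Trans-factorial format: exogenous NR-Gal4 fusion activity, not endogenous factor, in transfected human HepG2 liver cells. After 24 h dosing, RNA isolated, reverse-transcribed, amplified and resolved by capillary electrophoresis; induction scored versus DMSO.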

[16] = biological target: Cellular tumor antigen p53 (Homo sapiens) (UniProt P04637); experiment: ATG_p53_CIS: Attagene CIS-FACTORIAL HepG2 Assay for human p53 Transcription Factor (AID 2282994); conditions: HepG2 p53 cis-element reporter, Attagene mRNA; actives raise or lower the signal
Cellular tumor antigen p53 (Homo sapiens), sequence (P04637 whole entry, looked up): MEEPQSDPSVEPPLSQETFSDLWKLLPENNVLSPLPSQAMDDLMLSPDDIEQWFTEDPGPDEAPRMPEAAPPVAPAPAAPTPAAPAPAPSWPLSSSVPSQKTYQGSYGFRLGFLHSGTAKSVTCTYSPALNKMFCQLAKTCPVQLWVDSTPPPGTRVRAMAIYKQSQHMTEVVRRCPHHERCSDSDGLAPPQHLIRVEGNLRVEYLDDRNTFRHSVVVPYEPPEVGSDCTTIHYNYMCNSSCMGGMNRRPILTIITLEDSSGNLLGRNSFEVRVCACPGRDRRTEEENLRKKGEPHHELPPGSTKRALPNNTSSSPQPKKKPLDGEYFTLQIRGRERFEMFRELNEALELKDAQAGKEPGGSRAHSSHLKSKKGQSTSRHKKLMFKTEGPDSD
Method in brief: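 Read-out: reporter mRNA by RT-PCR plus capillary electrophoresis with fluorescence detection. Human HepG2 liver cells carried transfected multi-reporter cis-element constructs, dosed 24 h. Gain or loss of signal fitted bidirectionally against DMSO control.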

[17] = biological target: human Peroxisome Proliferator-activated Receptor alpha (PPARa), PPARA (gene 5465) (UniProt Q07869); experiment: ATG_PPARa_TRANS: Attagene TRANS-FACTORIAL HepG2 Assay for human Peroxisome Proliferator-activated Receptor alpha (PPARa) (AID 2283001; active = hit-call score of the fitted dose curve at least 0.9, where 1 is the maximum)
human Peroxisome Proliferator-activated Receptor alpha (PPARa), PPARA (gene 5465), sequence (Q07869 whole entry, looked up, the tested form may be a part): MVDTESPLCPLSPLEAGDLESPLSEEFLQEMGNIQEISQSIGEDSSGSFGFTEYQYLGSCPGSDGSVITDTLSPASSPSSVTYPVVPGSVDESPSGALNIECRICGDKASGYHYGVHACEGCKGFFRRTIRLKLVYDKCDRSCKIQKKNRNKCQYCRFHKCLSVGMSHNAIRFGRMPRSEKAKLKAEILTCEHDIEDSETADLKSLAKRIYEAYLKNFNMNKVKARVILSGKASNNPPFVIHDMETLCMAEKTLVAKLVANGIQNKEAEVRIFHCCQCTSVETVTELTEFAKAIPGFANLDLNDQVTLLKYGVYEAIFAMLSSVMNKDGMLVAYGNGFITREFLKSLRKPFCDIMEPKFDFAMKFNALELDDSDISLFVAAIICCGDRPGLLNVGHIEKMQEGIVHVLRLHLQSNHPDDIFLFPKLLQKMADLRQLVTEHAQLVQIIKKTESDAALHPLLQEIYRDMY
Method in brief: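 Reporter transcripts quantified by RT-PCR plus capillary electrophoresis after 24 h treatment, fitted upward relative to DMSO. Cells: human HepG2 transiently carrying multiple GAL4-UAS reporter units driven by NR-Gal4 chimeras.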

[18] = biological target: human Peroxisome Proliferator-activated Receptor delta (PPARd), PPARD (gene 5467) (UniProt Q03181); experiment: ATG_PPARd_TRANS: Attagene TRANS-FACTORIAL HepG2 Assay for human Peroxisome Proliferator-activated Receptor delta (PPARd) (AID 2283002; active = hit-call score of the fitted dose curve at least 0.9, where 1 is the maximum)
human Peroxisome Proliferator-activated Receptor delta (PPARd), PPARD (gene 5467), sequence (Q03181 whole entry, looked up, the tested form may be a part): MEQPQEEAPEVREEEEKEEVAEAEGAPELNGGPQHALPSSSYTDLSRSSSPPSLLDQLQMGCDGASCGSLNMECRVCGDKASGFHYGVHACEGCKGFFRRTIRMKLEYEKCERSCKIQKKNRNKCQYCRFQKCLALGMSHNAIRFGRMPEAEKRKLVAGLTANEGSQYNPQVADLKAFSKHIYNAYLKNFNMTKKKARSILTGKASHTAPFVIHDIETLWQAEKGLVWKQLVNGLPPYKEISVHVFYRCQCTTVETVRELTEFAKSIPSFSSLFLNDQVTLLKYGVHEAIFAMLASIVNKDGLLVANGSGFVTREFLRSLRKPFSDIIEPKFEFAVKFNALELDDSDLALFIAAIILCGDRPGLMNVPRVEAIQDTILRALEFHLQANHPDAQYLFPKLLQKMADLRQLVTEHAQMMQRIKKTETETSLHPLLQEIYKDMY
Method in brief: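 Read-out is induced reporter mRNA, quantified by RT-PCR with fluorescent labelling and capillary electrophoresis after 24 h dosing. Cells are HepG2 transiently carrying multiple GAL4-UAS reporter units driven by exogenous NR-GAL4 chimeras; DMSO serves as baseline.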

[19] = ATG_NF_kB_CIS: Attagene CIS-FACTORIAL HepG2 Assay for human Nuclear Factor Kappa B (NF-kB) (AID 2282991); conditions: HepG2 Attagene cis-factorial NF-kB reporter mRNA; actives raise or lower the signal
Method in brief: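 After 24 h compound incubation, transfected HepG2 cells yield total RNA; reporter cDNA is PCR-amplified, end-labelled with 6-FAM, HpaI-digested and analysed on a genetic analyser. Endogenous factor activity, DMSO-referenced bidirectional fit.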

[20] = biological target: human Retinoic Acid Receptor gamma (RARg), RARG (gene 5916) (UniProt P13631); experiment: ATG_RARg_TRANS: Attagene TRANS-FACTORIAL HepG2 Assay for human Retinoic Acid Receptor gamma (RARg) (AID 2283009; active = hit-call score of the fitted dose curve at least 0.9, where 1 is the maximum)
human Retinoic Acid Receptor gamma (RARg), RARG (gene 5916), sequence (P13631 whole entry, looked up, the tested form may be a part): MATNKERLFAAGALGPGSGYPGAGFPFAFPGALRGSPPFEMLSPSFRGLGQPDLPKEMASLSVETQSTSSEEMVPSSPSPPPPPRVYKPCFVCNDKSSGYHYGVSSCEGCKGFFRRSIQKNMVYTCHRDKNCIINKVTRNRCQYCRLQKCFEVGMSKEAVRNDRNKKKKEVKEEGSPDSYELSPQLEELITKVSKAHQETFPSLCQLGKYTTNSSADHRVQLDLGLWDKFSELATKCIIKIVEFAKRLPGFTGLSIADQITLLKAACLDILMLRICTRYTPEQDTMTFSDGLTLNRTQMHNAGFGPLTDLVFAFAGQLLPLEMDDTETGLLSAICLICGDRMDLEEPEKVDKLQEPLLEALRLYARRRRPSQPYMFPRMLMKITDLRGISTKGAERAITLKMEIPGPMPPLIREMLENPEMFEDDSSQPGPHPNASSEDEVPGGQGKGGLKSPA
Method in brief: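 TRANS format measured activity of exogenous NR-GAL4 fusion (RARg) in transfected HepG2 liver cells after 24 h dosing. Induced reporter RNA was detected by RT-PCR/capillary electrophoresis fluorescence, analysed in the positive direction against DMSO.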

Measured: AC50

CCOP(=O)(SC(C)CC)N1CCSC1=O (stereo not given)
not listed: [16] | [17] | [18] | [19] | [20]
inactive: all other assays above

C[Si](Cn1cncn1)(c1ccc(F)cc1)c1ccc(F)cc1
active: [1] 73.7 µM | [4] 11.8 µM | [5] 39.1 µM | [14] 48.5 µM
not listed: [11] | [12] | [19] | [20]
inactive: all other assays above

CCOP(=S)(OCC)Oc1ccc([N+](=O)[O-])cc1
active: [4] 23.5 µM | [5] 50 µM | [14] 28.8 µM | [15] 19.9 µM
not listed: [10] | [11] | [12] | [13] | [17] | [20]
inactive: all other assays above

CCC(=O)Nc1ccc(Cl)c(Cl)c1
active: [2] 10.5 µM | [4] 30.7 µM
not listed: [18] | [19] | [20]
inactive: all other assays above

CSC1=N[C@@](C)(c2ccccc2)C(=O)N1Nc1ccccc1
active: [4] 4.24 µM | [5] 10.7 µM | [6] 1.68 µM | [7] 7.46 µM | [9] 25.3 µM
inactive: [1] | [2] | [3] | [16] | [8] | [18] | [14] | [15]

C#CC(C)(C)NC(=O)c1cc(Cl)cc(Cl)c1
active: [4] 22 µM | [5] 30.6 µM | [15] 30.9 µM
not listed: [11] | [14] | [17] | [18] | [20]
inactive: all other assays above

COP(=O)(NC(C)=O)SC (stereo not given)
inactive: [1] | [2] | [3] | [4] | [5] | [16] | [6] | [7] | [8] | [9] | [14]

C#CCC1=C(C)C(OC(=O)C2C(C=C(C)C)C2(C)C)CC1=O (stereo not given)
active: [2] 80 µM | [3] 68.1 µM | [4] 13.2 µM | [5] 44.5 µM | [16] 80.1 µM | [13] 28.8 µM | [14] 28 µM | [15] 3.12 µM
not listed: [19]
inactive: all other assays above
